Test [1] can be described thus: NCI Yeast Anticancer Drug Screen. Data for the rad50 strain (AID 155).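 Also: 0% = growth of vehicle-only cultures of the same strain.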 The following applies: S. cerevisiae rad50 strain growth inhibition, active compounds read high. The method in brief: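 Compounds were tested on a yeast strain with an engineered DNA damage repair alteration; the reported value is growth inhibition normalised to vehicle treatment.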
Test [2] in a line: NCI Yeast Anticancer Drug Screen. Data for the mec2-1 strain (AID 157). The following applies: S. cerevisiae mec2-1 strain, active compounds read high. In a few lines:
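mec2-1 yeast strain, carrying an alteration in DNA damage repair or cell cycle control, was exposed to compounds; growth inhibition was measured relative to vehicle-treated controls.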

The nature of test [3]: NCI Yeast Anticancer Drug Screen. Data for the sgs1 mgt1 strain (AID 161).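 Also: 0% = growth of cultures given vehicle only.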 The following applies: S. cerevisiae sgs1 mgt1 strain, active compounds read high. The method in brief:
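Growth of a repair-deficient yeast mutant was monitored after compound treatment and expressed as inhibition relative to vehicle-treated cultures.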

Test [4] is described as follows: NCI Yeast Anticancer Drug Screen. Data for the cln2 rad14 strain (AID 165).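 Also: 0% = growth equal to vehicle treated cultures.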 As to conditions: S. cerevisiae cln2 rad14 strain, active compounds read high. The method in brief: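 Yeast carrying cln2 and rad14 alterations (cell cycle control and DNA damage repair) were exposed to compounds. Growth inhibition was measured against vehicle-treated controls.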
The nature of test [5]: NCI Yeast Anticancer Drug Screen. Data for the bub3 strain (AID 167). The following applies: S. cerevisiae bub3 mutant strain, active compounds read high. In a few lines: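 Growth of a checkpoint-deficient yeast mutant is measured after compound exposure. Values represent inhibition relative to vehicle.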
Test [6] in a line: NCI Yeast Anticancer Drug Screen. Data for the mlh1 rad18 strain (AID 175). The following applies: S. cerevisiae mlh1 rad18 strain growth inhibition, active compounds read high. In a few lines:
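Growth inhibition of the yeast strain was measured after compound exposure and expressed relative to vehicle-treated controls. The strain carries defined defects in DNA damage repair.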

The mark [7] stands for this setting: at 5.0 µM (retest, dose inferred, filed as 0.5).
Setting [8] is: at 50.0 µM (retest, dose inferred, filed as 5.0).

This is part of a sample that, as a whole, favours compounds with a hit. Of some 79,000 tested, about 15% had one in any assay. Values without a mark were called inactive. Calls of active or inactive are those of the source. Rule as the data show it: active = growth inhibition above about 70%; inactive = the rest.

With `CCOC(=O)C1CC12c1ccccc1-c1ccccc12` (stereo not drawn), the growth inhibition in test [1] (setting [7]) was 2%; in test [1] (setting [8]), 23%; in test [1] (at 50.0 µM), 73.5% (active); in test [2] (setting [7]), -6%; in test [2] (setting [8]) it was 29%; in test [2] (at 50.0 µM), 52.9%. Besides, the growth inhibition is -23% in test [3] (setting [7]); 48% in test [3] (setting [8]); 67.2% in test [3] (at 50.0 µM); -6% in test [4] (setting [7]); -5% in test [4] (setting [8]); 19.8% in test [4] (at 50.0 µM). Besides, the growth inhibition was 1% in test [5] (setting [7]); 4% in test [5] (setting [8]); 14.9% in test [5] (at 50.0 µM); -1% in test [6] (setting [7]); 41% in test [6] (setting [8]); 69.5% in test [6] (at 50.0 µM).
Turning to `CC1(C)N=C(N)N=C(N)N1CCCOc1ccc(NC(=O)c2ccc(S(=O)(=O)F)cc2)cc1`, the growth inhibition in test [1] (setting [7]) was -3%; in test [1] (setting [8]), 12%; in test [1] (at 50.0 µM), 20.2%; in test [2] (setting [7]) it was -6%; in test [2] (setting [8]), 30%; in test [2] (at 50.0 µM) it was 49.5%. Further, the growth inhibition in test [3] (setting [7]) was -2%; in test [3] (setting [8]), 15%; in test [3] (at 50.0 µM), 47.8%; in test [4] (setting [7]) it was -3%; in test [4] (setting [8]), 0%; in test [4] (at 50.0 µM), -9%. For the same compound, the growth inhibition in test [5] (setting [7]) is -8%; in test [5] (setting [8]) it was -4%; in test [5] (at 50.0 µM) it was -8.15%; in test [6] (setting [7]), -5%; in test [6] (setting [8]), 7%; in test [6] (at 50.0 µM), 21.4%.
Take `CC[C@H](C)c1occ2c(O)c(C(=O)O)c(=O)cc-2c1C`: the growth inhibition is 56% in test [1] (setting [7]); 98% (active) in test [1] (setting [8]); 24.5% in test [1] (at 50.0 µM); 71% (active) in test [2] (setting [7]); 99% (active) in test [2] (setting [8]); -2.7% in test [2] (at 50.0 µM). For the same compound, the growth inhibition in test [3] (setting [7]) is 99% (active); in test [3] (setting [8]), 99% (active); in test [3] (at 50.0 µM), 12.2%; in test [4] (setting [7]) it was 31%; in test [4] (setting [8]), 99% (active); in test [4] (at 50.0 µM) it was 3.2%. Further, the growth inhibition was 74% (active) in test [5] (setting [7]); 99% (active) in test [5] (setting [8]); 12.2% in test [5] (at 50.0 µM); 88% (active) in test [6] (setting [7]); 98% (active) in test [6] (setting [8]); 81.2% (active) in test [6] (at 50.0 µM).
As for `O=C(CCN1CC1)NCCc1ccccc1`, the growth inhibition in test [1] (setting [7]) is -152%; in test [1] (setting [8]), 90% (active); in test [1] (at 50.0 µM), 96.6% (active); in test [2] (setting [7]), -44%; in test [2] (setting [8]), 48%; in test [2] (at 50.0 µM), 83.3% (active). Further, the growth inhibition in test [3] (setting [7]) is -59%; in test [3] (setting [8]), 84% (active); in test [3] (at 50.0 µM), 58%; in test [4] (setting [7]), -60%; in test [4] (setting [8]), 73% (active); in test [4] (at 50.0 µM) it was 83.7% (active). Moreover, the growth inhibition in test [5] (setting [7]) is -72%; in test [5] (setting [8]), 87% (active); in test [5] (at 50.0 µM) it was 67.8%; in test [6] (setting [7]) it was -143%; in test [6] (setting [8]) it was 90% (active); in test [6] (at 50.0 µM), 93.7% (active).
Consider `Cc1oc2c([N+](=O)[O-])cccc2c1[N+](=O)[O-]`, for which the growth inhibition in test [1] (setting [7]) was 98% (active); in test [1] (setting [8]), 98% (active); in test [1] (at 50.0 µM), 99.5% (active); in test [2] (setting [7]), 99% (active); in test [2] (setting [8]), 99% (active); in test [2] (at 50.0 µM), 99.8% (active). Also, the growth inhibition is 99% (active) in test [3] (setting [7]); 98% (active) in test [3] (setting [8]); 99.6% (active) in test [3] (at 50.0 µM); 98% (active) in test [4] (setting [7]); 98% (active) in test [4] (setting [8]); 98.8% (active) in test [4] (at 50.0 µM). Besides, the growth inhibition is 99% (active) in test [5] (setting [7]); 99% (active) in test [5] (setting [8]); 52.2% in test [5] (at 50.0 µM); 98% (active) in test [6] (setting [7]); 98% (active) in test [6] (setting [8]); 99.7% (active) in test [6] (at 50.0 µM).
On to `ClCCN(CCCl)CCN1c2ccccc2Sc2ccc3ccccc3c21`, for which the growth inhibition in test [1] (setting [7]) is 3%; in test [1] (setting [8]), 31%; in test [1] (at 50.0 µM) it was 80% (active); in test [2] (setting [7]) it was 2%; in test [2] (setting [8]) it was 53%; in test [2] (at 50.0 µM), 40%. The growth inhibition in test [3] (setting [7]) was 7%; in test [3] (setting [8]), 81% (active); in test [3] (at 50.0 µM), 95.8% (active); in test [4] (setting [7]) it was -7%; in test [4] (setting [8]), 18%; in test [4] (at 50.0 µM), 70.9% (active). The growth inhibition in test [5] (setting [7]) was -5%; in test [5] (setting [8]), 42%; in test [5] (at 50.0 µM) it was 40.6%; in test [6] (setting [7]), 12%; in test [6] (setting [8]), 78% (active); in test [6] (at 50.0 µM) it was 83.5% (active).

The values are drawn from PubChem BioAssay (NCI).
